Among the data in PubChem BioAssay (NCI) are growth values, retold here.

What all share (assay): NCI-60 one-dose screen, 48 h (100 = growth as untreated, 0 = no growth, -100 = all killed)
The subject of assay [1] is NCI-H23 lung. The conditions noted are these: 10 µM unless noted.
Assay [2] deals with NCI-H226 lung. To be noted: 10 µM unless noted.
Assay [3] has as its system NCI-H322M lung. The conditions noted are these: 10 µM unless noted.
The subject of assay [4] is HOP-62 NSCLC. The conditions noted are these: 10 µM unless noted.
The test system of assay [5] is NCI-H460 lung. The conditions noted are these: 10 µM unless noted.
Assay [6] concerns HOP-92 NSCLC. The conditions noted are these: 10 µM.
Assay [7] deals with NCI-H522 lung. The conditions noted are these: 10 µM unless noted.
In assay [8] the test system is A549/ATCC NSCLC. The conditions noted are these: 10 µM unless noted.
Assay [9] has as its system 786-0 renal. The conditions noted are these: 10 µM unless noted.
Assay [10] relates to COLO 205 colon. The conditions noted are these: 10 µM unless noted.
Assay [11] relates to DU-145 prostate. The conditions noted are these: 10 µM unless noted.
For assay [12], the system named is K-562 leukemia. The conditions noted are these: 10 µM unless noted.
Assay [13] concerns MALME-3M melanoma. The conditions noted are these: 10 µM unless noted.
Assay [14] has as its system MDA-MB-231 breast. To be noted: 10 µM unless noted.
Assay [15] has as its system SF-268 CNS. The conditions noted are these: 10 µM unless noted.
Assay [16] concerns SF-295 CNS. The conditions noted are these: 10 µM unless noted.
The test system of assay [17] is SF-539 CNS. To be noted: 10 µM unless noted.
Assay [18] relates to UACC-257 melanoma. The conditions noted are these: 10 µM unless noted.

The panel holds about 83,000 compounds, 20% with a hit somewhere; the sample as a whole holds those more often.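 Assay: single dose, 48 h. Readout: percent growth (0 = no net growth; negative = cell death). Active: <10.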 A number with no mark means an inactive call. Calls of active or inactive are those of the source.

Consider `CC/C(=C/c1c(O)cccc1OC)c1ccc2c(OC)cccc2[o+]1`, for which the growth in [1] was 98.9%; in [2], 99%; in assay [3] it was 101%; in [4], 101%; in assay [5], 103%; in assay [6], 110%. The growth in assay [7] was 93.2%; in assay [8], 102%; in assay [9], 101%; in assay [10] it was 110%; in [11] it was 112%; in assay [12] it was 96.6%. The growth was 105% in [13]; 102% in [14]; 100% in assay [15]; 98.5% in assay [16]; 98.5% in [17]; 101% in assay [18].

As for `c1ccc(C(c2nc3ncncc3[nH]2)N2CSc3nc4ccccc4n3C2)cc1` (stereo not drawn), the growth in assay [1] was 107%; in assay [2], 98.7%; in assay [3], 106%; in [4], 96.6%; in assay [5], 107%; in assay [6] it was 91.5%. Also, the growth is 98.2% in [7]; 107% in assay [8]; 101% in [9]; 110% in assay [10]; 110% in assay [11]; 96.5% in assay [12]. In addition, the growth in [13] is 81.1%; in assay [14], 98.9%; in [15], 98.1%; in assay [16], 101%; in assay [17], 95.3%; in assay [18] it was 104%.

Consider `C#CCOc1ccc(/C=N\Nc2nc(-c3ccc(C)cc3)cs2)cc1OC`, for which the growth was 87.2% in assay [1]; 86.8% in assay [2]; 92.2% in [3]; 98.5% in assay [4]; 95.5% in assay [5]; 73.3% in [6]. Besides, the growth in assay [7] was 74.5%; in assay [8] it was 88.6%; in assay [9], 99.2%; in assay [10] it was 94.6%; in [11] it was 85.3%; in assay [12], 69.6%. For the same compound, the growth in assay [13] is 116%; in assay [14] it was 88.6%; in assay [15], 102%; in [16], 92.4%; in [17] it was 96.4%; in assay [18] it was 93.3%.

With `N#Cc1cccc(CN2CCC3=C(C2)C(=O)N(Cc2ccc(Cl)cc2)C2=NCCN23)c1`, the growth in [1] is 30.8%; in assay [2], 35%; in assay [3] it was 50.8%; in [4], 31.8%; in assay [5], 15%; in assay [6], 29%. In addition, the growth is 23.1% in [7]; 27.2% in assay [8]; 44.7% in [9]; -41% (active) in [10]; 28.5% in assay [11]; 23.3% in assay [12]. For the same compound, the growth is 50.4% in assay [13]; 31.7% in assay [14]; 36% in assay [15]; 8.53% (active) in assay [16]; 41.7% in assay [17]; 10.7% in assay [18].

In the case of `O=C(CNc1nc(-c2cccc([N+](=O)[O-])c2)cs1)Nc1cccc(Cl)c1`, the growth in assay [1] is 96%; in assay [2] it was 99.4%; in assay [3], 101%; in assay [4] it was 96.6%; in assay [5], 113%; in assay [6] it was 104%. Moreover, the growth in [7] was 98.3%; in [8], 108%; in assay [9] it was 105%; in assay [10] it was 112%; in assay [11], 112%; in [12] it was 97.1%. Moreover, the growth in assay [13] is 104%; in assay [14] it was 101%; in [15] it was 99.7%; in [16] it was 102%; in assay [17], 101%; in assay [18], 118%.

In the case of `CC(Nc1c(C#N)cnc2ccc(-c3cnc(N)nc3)cc12)c1ccccc1` (stereo not drawn), the growth is 13.1% in assay [1]; 18.4% in assay [2]; 6.93% (active) in assay [3]; 10.6% in [4]; 13.1% in assay [5]; -17.3% (active) in assay [6]. The growth is 7.27% (active) in assay [7]; 11.6% in assay [8]; 12.2% in [9]; 24% in assay [10]; 17.3% in assay [11]; 22.5% in assay [12]. In addition, the growth in assay [13] is 0.078% (active); in assay [14] it was 19.1%; in assay [15], 13.4%; in assay [16], -17% (active); in assay [17], 2.6% (active); in assay [18] it was 34.1%.

As for `O=C1CCC(N2C(=O)c3ccc(NS(=O)(=O)c4ccccc4OC(F)(F)F)cc3C2=O)C(=O)N1` (stereo not drawn), the growth in [1] was 107%; in [2], 44.7%; in assay [3] it was 46.1%; in [4] it was 6.09% (active); in assay [5], 115%; in assay [6] it was -2.41% (active). The growth in assay [7] is 69.3%; in assay [9], 47.6%; in assay [10], 20.5%; in assay [11] it was 108%; in [12], 65.8%; in assay [13], 7.28% (active). For the same compound, the growth in [14] was 6.46% (active); in [15], 43.2%; in assay [16], 56.9%; in assay [17] it was 79.7%; in [18], 107%.

Turning to `CN1CCN(Cc2ccc(NC(=O)c3cncc(C#Cc4cnc5ccc(OCC6(C)COC6)nn45)c3)cc2C(F)(F)F)CC1`, the growth in assay [1] is -76.2% (active); in [2], -62.4% (active); in [3] it was -81.2% (active); in assay [4], -69.4% (active); in assay [5] it was -77.5% (active); in [6], -70.6% (active). The growth in assay [7] was -28.3% (active); in [8] it was -43.8% (active); in assay [9], -55.4% (active); in assay [10], -58.5% (active); in [11] it was -85.3% (active); in assay [12], 4.99% (active). Also, the growth is -79.8% (active) in [13]; -74.1% (active) in assay [14]; -62.2% (active) in assay [15]; -97.1% (active) in [16]; -88.6% (active) in assay [17]; -70.6% (active) in assay [18].
